These results are taken from PubChem BioAssay (EPA / NIEHS).

Structures are written as SMILES. Records with an inconclusive call do not appear. The source made the active and inactive calls. Rule for the calls, unless noted: active = hit-call score of the fitted dose curve at least 0.9, where 1 is the maximum; inactive = score below 0.9.

Experiment [1] in a line: CCTE_Mundy_HCI_Cortical_Synap_Neur_Matur_NeuriteSpotCountPerNeuriteLength: CCTE's Synaptogenesis and Neurite Maturation Assay in rat cortical cells for Neurite Spot Count per Neurite Length, Mundy Lab (AID 2284210). In a few lines:
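Neurite-associated synapse density (synaptophysin puncta per unit neurite length) is measured by fluorescence high-content imaging in rat cortical cultures treated from DIV 7 and fixed at DIV 12, with DMSO as negative control.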

The nature of experiment [2]: CCTE_Mundy_HCI_Cortical_NOG_NeuriteLength: CCTE's Neurite Outgrowth Assay in rat cortical cells for Neurite Length, Mundy Lab (AID 2284213). In short, it runs like this: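 First, rat primary cortical cells were plated and, 2 h later, given test chemical as a 1/10 dilution. Finally, βIII-tubulin immunostaining enabled automated imaging of neurite length.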
Experiment [3] is described as follows: CCTE_Mundy_HCI_Cortical_Synap_Neur_Matur_NeuriteSpotCountPerNeuron: CCTE's Synaptogenesis and Neurite Maturation Assay in rat cortical cells for Neurite Spot Count per Neuron Count, Mundy Lab (AID 2284215). In a few lines: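 Rat primary cortical cultures given AraC at DIV 5, dosed from DIV 7 to DIV 12 with media change. Fixed, stained for MAP2, synaptophysin and Hoechst; neurite-associated synaptophysin puncta per neuron quantified by high-content imaging versus DMSO.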

Experiment [4] can be described thus: CCTE_Mundy_HCI_Cortical_Synap_Neur_Matur_SynapseCount: CCTE's Synaptogenesis and Neurite Maturation Assay in rat cortical cells for Synapse Count, Mundy Lab (AID 2284218). In short, it runs like this:
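Endpoint: synapses/neuron by HCI (synaptophysin puncta on MAP2-labelled neurites, Hoechst nuclei). Rat primary cortical cells, AraC DIV 5, dosed DIV 7, fixed DIV 12; DMSO negative control.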

Experiment [5] can be described thus: CCTE_Mundy_HCI_hN2_NOG_NeuriteCount: CCTE's Neurite Outgrowth Assay in human hN2 cells for Neurite Count, Mundy Lab (AID 2284219; active = hit-call score of the fitted dose curve at least 0.9, where 1 is the maximum). In short, it runs like this: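 In this morphology assay, hNP1-derived neurons received test chemical 2 h post-plating and were fixed two days later in warm paraformaldehyde/sucrose containing Hoechst 33342. Neurites, labelled by rabbit anti-βIII-tubulin (1:800) and Alexa Fluor-488 (1:500), were counted automatically.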

Experiment [6] is described as follows: CCTE_Mundy_HCI_hN2_NOG_NeuriteLength: CCTE's Neurite Outgrowth Assay in human hN2 cells for Neurite Length, Mundy Lab (AID 2284220; active = hit-call score of the fitted dose curve at least 0.9, where 1 is the maximum). In a few lines: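 Using βIII-tubulin immunofluorescence and Hoechst nuclear counterstain, this component quantifies neurite length in hNP1-derived neurons.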
A short description of experiment [7]: CCTE_Mundy_HCI_hN2_NOG_NeuronCount: CCTE's Neurite Outgrowth Assay in human hN2 cells for Neuron Count, Mundy Lab (AID 2284221; active = hit-call score of the fitted dose curve at least 0.9, where 1 is the maximum). In short, it runs like this:
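Read-out is the number of betaIII-tubulin-positive neurons imaged by automated high-content analysis, with DMSO as negative control.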

Experiment [8] is described as follows: CCTE_Mundy_HCI_Cortical_Synap_Neur_Matur_CellBodySpotCount: CCTE's Synaptogenesis and Neurite Maturation Assay in rat cortical cells for Cell Body Spot Count, Mundy Lab (AID 2284223). In a few lines: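 Primary rat cortical cultures, AraC added at DIV 5; dosed DIV 7 through DIV 12 […]. Fixed, stained for MAP2 and synaptophysin with Hoechst; cell body-associated synaptophysin puncta per neuron counted by high-content imaging, loss vs DMSO.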

A short description of experiment [9]: UKN4_HCS_LUHMES_cell_viability: Viability Assessment in the University of Konstanz (UKN) Leist Lab Neurite Outgrowth Assay in human LUHMES cells (UKN4) (AID 2284232). In short, it runs like this:
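Measured in replated, 2-day-differentiated LUHMES cells treated 24 h; stained 30 min with H-33342 and calcein-AM before high-content imaging.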

Experiment [10] in a line: UKN2_HCS_IMR90_cell_viability: Viability Assessment in the University of Konstanz (UKN) Leist Lab Neural Crest Cell Migration Assay in human induced IMR90 Pluripotent Stem Cells (UKN2) (AID 2284233).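 Note: viability of neural crest cells differentiated from IMR90 iPSC measured by calcein-AM fluorescence imaging; cells exposed to compound for 24 h after a 24 h migration phase.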 In a few lines:
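cMINC format, iPSC-derived neural crest (IMR90); 24 h migration (EGF/FGF, N2-S), then 24 h toxicant. Calcein-AM/H-33342 stain 30 min; fluorescence intensity by HCS; DMSO-normalised, bidirectional fitting.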

Experiment [11] can be described thus: CCTE_Mundy_HCI_hNP1_Casp3_7: CCTE's Caspase-Glo 3/7 Assay in human neuroprogenitor cells for Apoptosis, Mundy Lab (AID 2284240). In a few lines: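 Neuroepithelial-lineage stem cells from WA09 embryonic cells were treated with chemicals after 40–44 h of culture. Twenty-four hours later, caspase-3/7 activation was detected luminescently after a 30 min room-temperature reagent step, with DMSO as baseline.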

A short description of experiment [12]: IUF_NPC2c_oligodendrocyte_migration_120hr: Leibniz Research Institute for Environmental Medicine (IUF) 120-hour Neural Progenitor Cell Migration Assay for Oligodendrocyte Migration (NPC2c) (AID 2284297).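 Note: O4-positive oligodendrocyte migration distance divided by radial glia migration distance.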 In a few lines:
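Human fetal neural progenitor spheres (0.3 mm) are plated on poly-D-lysine/laminin in N2 differentiation medium and exposed for 120 h, with half-medium renewal at day 3. Oligodendrocyte (O4+) migration distance comes from ICC imaging, normalised to radial glia migration.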

Experiment [13] is described as follows: IUF_NPC2a_radial_glia_migration_120hr: Leibniz Research Institute for Environmental Medicine (IUF) 120-hour Neural Progenitor Cell Migration Assay for Radial Glia Migration (NPC2a) (AID 2284298). In short, it runs like this: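 Human fetal-cortex neural progenitor spheres (0.3 mm) plated on poly-D-lysine/laminin in N2 differentiation medium, exposed 120 h at 37C with half-medium renewal at day 3. Radial glia migration distance (um) measured from Hoechst-stained nuclei images; DMSO baseline.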

Experiment [14] is described as follows: IUF_NPC2a_radial_glia_migration_72hr: Leibniz Research Institute for Environmental Medicine (IUF) 72-hour Neural Progenitor Cell Migration Assay for Radial Glia Migration (NPC2a) (AID 2284299). In short, it runs like this: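 Spheres of human primary neural progenitors migrate on poly-D-lysine/laminin under compound exposure at 37C, 5% CO2. The 72 h radial glia migration distance comes from brightfield images, measured manually.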

A short description of experiment [15]: IUF_NPC2b_neuronal_migration_120hr: Leibniz Research Institute for Environmental Medicine (IUF) 120-hour Neural Progenitor Cell Migration Assay for Neuron Migration (NPC2b) (AID 2284300). In short, it runs like this: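 0.3 mm hNPC spheres on poly-D-lysine/laminin in N2 differentiation medium exposed 120 h, half-medium refresh day 3; 7 concentrations, DMSO max 0.1%. Neuron (TUBB3) distance from sphere core by ICC imaging, normalised to radial glia migration.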

Experiment [16] can be described thus: IUF_NPC3_neuronal_differentiation_120hr: Leibniz Research Institute for Environmental Medicine (IUF) 120-hour Neuronal Differentiation Assay (NPC3) (AID 2284301). In a few lines: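 Neuronal differentiation of primary human neural progenitors measured by high-content imaging: percent TUBB3+ of Hoechst+ nuclei within migrated area at 120 h, seven-point serial dilution plus solvent control, gain or loss relative to DMSO.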

Experiment [17] can be described thus: IUF_NPC4_neurite_length_120hr: Leibniz Research Institute for Environmental Medicine (IUF) 120-hour Neuronal Morphology Assay for Neurite Length (NPC4) (AID 2284302). In a few lines:
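Neurons from differentiating human fetal neural progenitor spheres are scored for average neurite length after five days of compound exposure. Fitting uses DMSO as negative control.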

The nature of experiment [18]: IUF_NPC2-5_cytotoxicity_72hr: Cytotoxicity Assessment at 72 hours in the Leibniz Research Institute for Environmental Medicine (IUF) Neural Progenitor Cell Migration and Differentiation Assay for Cytotoxicity (NPC2-5) (AID 2284306; active = hit-call score of the fitted dose curve at least 0.9, where 1 is the maximum;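 note: LDH release into supernatant measured by resorufin fluorescence marking membrane damage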). In a few lines: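 Primary human neural progenitor spheres migrate and differentiate on laminin. Compound is present from the start of differentiation, with DMSO kept at or below 0.1%. At 72 h, supernatant LDH is quantified fluorometrically, with values fitted in the positive direction.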

Experiment [19] in a line: IUF_NPC2-5_cytotoxicity_120hr: Cytotoxicity Assessment at 120 hours in the Leibniz Research Institute for Environmental Medicine (IUF) Neural Progenitor Cell Migration and Differentiation Assay (NPC2-5) (AID 2284307; active = hit-call score of the fitted dose curve at least 0.9, where 1 is the maximum). In short, it runs like this: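 Human fetal (GW 16-19) neural progenitor spheres (0.3 mm) plated on poly-D-lysine/laminin in N2 differentiation medium, exposed 120 h with half-medium renewal at day 3; 7 concentrations plus solvent control, DMSO ≤0.1%. LDH release in supernatant read by resorufin fluorescence.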

Experiment [20] can be described thus: IUF_NPC2-5_cell_number_120hr: Cell Number Assessment at 120 hours in the Leibniz Research Institute for Environmental Medicine (IUF) Neural Progenitor Cell Migration and Differentiation Assay (NPC2-5) (AID 2284308).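 Note: count of Hoechst-stained nuclei in migration zone around plated human neural progenitor spheres.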 In a few lines:
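Human fetal neural progenitor spheres (0.3 mm) plated on poly-D-lysine/laminin in N2 differentiation medium, exposed five days across 7 concentrations with half-medium refresh at day 3. Hoechst-positive nuclei counted in migration area at 120 h, relative to DMSO.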

The nature of experiment [21]: IUF_NPC2-5_viability_120hr: Viability Assessment at 120 hours in the Leibniz Research Institute for Environmental Medicine (IUF) Neural Progenitor Cell Migration and Differentiation Assay (NPC2-5) (AID 2284312). In short, it runs like this: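 Human fetal (GW 16-19) neural progenitor spheres of 0.3 mm were plated on poly-D-lysine/laminin in N2 differentiation medium and exposed from day 0 for 120 h, with half-medium refresh at day 3. Viability was read as alamar blue resazurin-to-resorufin fluorescence against DMSO.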

Regarding `CC(=O)[O-].CC(=O)[O-].O.O.O.[Pb+2]`, the compound was called inactive in experiment [1], in experiment [2], in experiment [3], in experiment [4], in [8] and in experiment [9]. For the same compound, the compound was classed as inactive in experiment [10], in experiment [11], in experiment [12], in [13], in experiment [14] and in [15]. The compound was called inactive in experiment [16], in experiment [17], in [18], in experiment [19], in experiment [20] and in experiment [21]. Moreover, the AC50 in [5] was 2190 nM (active); in experiment [6], 2070 nM (active); in experiment [7], 12000 nM (active).
